These results are taken from PubChem BioAssay.

The target in assay [1] is Tumor necrosis factor receptor superfamily member 10B (Homo sapiens) (UniProt O14763). Put plainly: viability loss of caspase-8 NB7 cells with TRAIL – with/without TRAIL, luminescence panel, confirmation (AID 651596). Conditions: NB7 neuroblastoma + caspase-8, TRAIL sensitization, NB7 Caspase-8, with TRAIL, mean of runs, at 10 µM, stronger effect = higher value.
Experiment in assay [2]: as above
Conditions: NB7 neuroblastoma + caspase-8, without TRAIL, NB7 Caspase-8, without TRAIL, mean of runs, at 10 µM.

Each structure is given as a SMILES string.

Chain of Tumor necrosis factor receptor superfamily member 10B (Homo sapiens) (O14763 whole entry, looked up): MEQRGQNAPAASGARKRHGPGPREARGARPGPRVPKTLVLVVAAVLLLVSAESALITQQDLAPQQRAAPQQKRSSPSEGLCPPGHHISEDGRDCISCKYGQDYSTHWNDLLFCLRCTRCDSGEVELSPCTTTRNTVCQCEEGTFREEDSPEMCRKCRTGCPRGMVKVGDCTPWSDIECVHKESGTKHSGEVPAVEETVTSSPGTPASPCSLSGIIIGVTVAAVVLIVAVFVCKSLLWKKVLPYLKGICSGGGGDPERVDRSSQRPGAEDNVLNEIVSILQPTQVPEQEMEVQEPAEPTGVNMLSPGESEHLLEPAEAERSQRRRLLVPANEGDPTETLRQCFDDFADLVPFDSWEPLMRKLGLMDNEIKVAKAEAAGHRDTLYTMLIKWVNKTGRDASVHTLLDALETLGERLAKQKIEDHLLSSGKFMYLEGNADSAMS

In the case of `Cc1cccc(-c2nc3cc(NC(=O)C4CCCO4)ccc3o2)c1` (configuration not stated), the values for the activity in assay [1] and in assay [2] were 66.7% and 64.7%, respectively.

For `FC(F)(F)c1cccc(Sc2nc(-c3ccccc3)nnc2C(F)(F)F)c1`, the activity in assay [1] came out at 42.5%; in assay [2], 60.4%.

Consider `CC(=O)c1cccc(NC(=O)CSc2ccc(-c3ccc4c(c3)OCO4)nn2)c1`, for which the activity in assay [1] was 52.1%; in assay [2], 50%.

As for `Cc1nc(N)nc(N)c1CCCc1ccc(Cl)c(Cl)c1`, the activity in assay [1] came out at 69.6%; in assay [2], 74.8%.

Regarding `COc1ccc(C=C2C=C(C(C)(C)C)C(=O)C(C(C)(C)C)=C2)cc1OC`, the activity in assay [1] worked out at 93.4%; in assay [2], 98.8%.

Take `COc1ccccc1Nc1nc(N)nc(CCl)n1`: the figures for the activity in assay [1] and in assay [2] were 98.8% and 96.4%, respectively.

Turning to `Cc1ccc2nc(-c3ccccn3)[nH]c2c1`, the activity in assay [1] came to 81%; in assay [2] it was 83.9%.

Take `Oc1ccc(-c2cn3cc(C(F)(F)F)ccc3n2)cc1`: the activity in assay [1] is 89.1%; in assay [2], 87.5%.

As to `COc1cc(SC)ccc1C(=O)NNC(=O)c1cc(C)oc1C`, the activity worked out at 71.4% in assay [1] and 70.8% in assay [2].

With `CCCn1c(C)cc(C(=O)COC(=O)c2ccc[nH]c2=O)c1C`, the activity in assay [1] worked out at 49%; in assay [2] it was 49.6%.

Take `Cc1cc(/C(N)=N/OC(=O)c2ccccc2Cl)no1`: the activity in assay [1] amounted to 63.5%; in assay [2], 68.1%.

Consider `COc1cccc(NC(=O)c2cc3ccccc3o/c2=N\O)c1`, for which the results for the activity in assay [1] and in assay [2] were 65% and 64.6%, respectively.

For `C/C(=N\NC(=O)c1ccc2ccccc2c1)c1cccs1`, the activity amounted to 60.5% in assay [1] and 67.2% in assay [2].

In the case of `Cc1ccccc1CS(=O)(=O)c1ncc(Cl)c(C(=O)Nc2ccc(F)cc2)n1`, the activity in assay [1] was determined as 22.5%; in assay [2], 24.9%.

Consider `Nc1cc2sc(-c3ccc(C(=O)O)cc3)nc2cc1Cl`, for which the activity in assay [1] came to 52.8%; in assay [2], 42.5%.

`CN1CCN(C(=O)C2=NOC3(C2)C(=O)Nc2ccccc23)CC1` (configuration not stated): the figures for the activity in assay [1] and in assay [2] were -0.15% and 70.2%, respectively.

For `O=C(Nc1ccccc1C(=O)N/N=C/c1ccncc1)c1ccccc1`, the activity in assay [1] worked out at 91.7%; in assay [2], 87.5%.

With `c1ccc(-c2cnc(-c3ccccc3)nn2)cc1`, the values for the activity in assay [1] and in assay [2] were 64.9% and 68.4%, respectively.

On to `COc1cccc(-c2nnc(-c3ccc(C)o3)o2)c1`, for which the activity in assay [1] came to 64.9%; in assay [2], 65.2%.

Turning to `C=C(C)CSc1nnc2n(C)c(=O)c3c4c(sc3n12)CCC4`, the values for the activity in assay [1] and in assay [2] were 61.6% and 63.9%, respectively.

For `Nc1c(-c2ccccc2)cnc2c(-c3ccccc3)cnn12`, the activity in assay [1] stood at 73.7%; in assay [2] it was 77.2%.

Turning to `O=C(Nc1ccc(NC(=O)C2CCCCC2)cn1)c1ccco1`, the activity was 76.2% in assay [1] and 80.6% in assay [2].

On to `Oc1ccc(-c2cn3ccccc3n2)cc1`, for which the activity in assay [1] was found to be 45.3%; in assay [2], 45.5%.

Consider `CSc1ccc(/C=C/C(=O)NC(=O)c2ccccc2O)cc1`, for which the activity in assay [1] was found to be 82.5%; in assay [2], 84.7%.

On to `O=C(CSc1nnc(NC(=O)c2ccc3c(c2)OCO3)s1)NCc1ccco1`, for which the figures for the activity in assay [1] and in assay [2] were 85.4% and 83.7%, respectively.

Turning to `CCC(=O)c1ccc(/C=C/c2nc3ccccc3n2C)o1`, the activity in assay [1] was 61.2%; in assay [2], 54.8%.

Turning to `O=C(c1cc(-c2ccc3c(c2)OCO3)on1)N1CCCCC1`, the activity in assay [1] was 53.4%; in assay [2] it was 48.9%.

For the compound `O=C(N/N=C/c1ccccc1)c1ccc2c(c1)OCO2`, the activity in assay [1] was 61.2%; in assay [2], 56.1%.

For the compound `C#Cc1ccc(NC(=O)C2(C)CCN2C(=O)Cc2ccc(-c3ccccc3)cc2)cc1` (configuration not stated), the activity worked out at 94.4% in assay [1] and 68.4% in assay [2].

`Cn1c(N)c(C(=O)COC(=O)c2cc(S(=O)(=O)N3CCOCC3)ccc2F)c(=O)n(C)c1=O`: the figures for the activity in assay [1] and in assay [2] were 90.6% and 93.8%, respectively.

On to `O=C(CCl)N=c1sccn1Cc1ccccc1Cl`, for which the activity worked out at 99.6% in assay [1] and 98.9% in assay [2].

Turning to `C=C1C(=O)c2sccc2C(c2ccc(OC)c(OC)c2)C1COC(C)=O` (configuration not stated), the activity in assay [1] was 98.2%; in assay [2], 99.2%.

Turning to `CC(/C=N/NC(=O)c1ccco1)=C\c1ccccc1`, the activity in assay [1] came out at 73.5%; in assay [2], 71.2%.

For the compound `CCCOc1ccc(-c2nnc(-c3ccco3)o2)cc1`, the activity stood at 53.5% in assay [1] and 50.9% in assay [2].

Consider `Cc1ccc(NC(=O)c2ccc(CSc3nnnn3C)cc2)cc1`, for which the activity was found to be 44.9% in assay [1] and 37.7% in assay [2].

In the case of `O=C(/C=C/C(Cl)(Cl)Cl)Nc1ccc(Cl)cc1`, the values for the activity in assay [1] and in assay [2] were 98.8% and 98.9%, respectively.

As for `O=C(Nc1nc2ccccc2[nH]1)C12CC3CC(CC(C3)C1)C2`, the activity in assay [1] worked out at 66.2%; in assay [2], 65.7%.

Consider `O=C(CN(Cc1ccccc1)C(=O)CCl)c1cccc(Br)c1`, for which the activity came to 99.3% in assay [1] and 93.5% in assay [2].

Consider `Cc1ccc(/C(N)=N/OC(=O)c2ccc(Cl)cc2Cl)cc1`, for which the activity turned out to be 97% in assay [1] and 96.7% in assay [2].

Consider `Cc1nc2cc(-c3ccccc3)nn2c(N)c1-c1ccccc1`, for which the activity in assay [1] is 59%; in assay [2], 44.4%.

For the compound `O=C(N/N=C/c1ccccc1[N+](=O)[O-])c1ccc2c(c1)OCCO2`, the activity in assay [1] is 95.4%; in assay [2], 94.5%.

Regarding `COn1c(SCc2ccc(C)cc2C)nc2ccccc2c1=O`, the activity was 69.7% in assay [1] and 35.5% in assay [2].

For `COc1ccc(C(=O)Nc2ccc3ccccc3c2)cc1`, the activity was determined as 76.8% in assay [1] and 74.5% in assay [2].

`COc1cccc2sc(N(C)c3ccccc3)nc12`: the values for the activity in assay [1] and in assay [2] were 58.3% and 61.2%, respectively.

Regarding `COc1ccc2c(=O)cc(-c3ccccc3)n(C)c2c1`, the activity came out at 56.4% in assay [1] and 60.1% in assay [2].

On to `COc1ccc(CC(N)c2csc(NC(=O)c3cc(C(C)(C)C)nn3Cc3ccccc3)n2)cc1` (configuration not stated), for which the activity is 52.9% in assay [1] and 90.5% in assay [2].
